According to PubChem BioAssay (NCI):
About 83,000 compounds went through this panel and 20% of them were active in at least one assay; those are over-represented in the sample as a whole.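 Plates (96-well) were seeded with cells, treated with compound at one concentration, and incubated for 48 hours before percent growth was determined.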 Active and inactive are the calls of the source.

What follows are compounds tested on EKVX NSCLC (assay: NCI-60 one-dose screen, 48 h (100 = growth as untreated, 0 = no growth, -100 = all killed)). Settings: 10 µM unless noted.
Description: Growth inhibition of the EKVX human Non-Small Cell Lung tumor cell line is measured as a screen for anti-cancer activity. Cells are grown in 96 well plates and exposed to the test compound for 48 hours. Compounds are tested at a single concentration, which is 10^-5 M for most compounds. The reported endpoint is percent growth (GI% or GIPRCNT), where numbers from 0 - 100% represent growth inhibition, and numbers from -100% - 0 represent cell death. For example, a value of 40 represents 60% growth inhibition. A value of 0 means no net growth occurred over the course of the experiment. A value of -40 indicates 40% of cells at the beginning of the experiment died by the end of the experiment. A value of -100 means all cells are dead at the end of the experiment.
NCI-60 Human Tumor Cell Lines Screen was performed using the standard one-dose NCI protocol, which is described in more detail at https://dtp.cancer.gov/discovery_development/nci-60/default.htm.
Compounds with GIPRCNT values below 10 were considered active. Activity score was based on GIPRCNT using the following formula: […]
Score is 0 for GIPRCNT values of 100 or above, 50 for GIPRCNT values of 0, and 100 for GIPRCNT values of -100.

| Structure (SMILES) | growth |
| --- | --- |
| COc1nc2ccc(C)cc2cc1-c1nc2c(cnn2-c2ccc(Br)cc2)c(=O)[nH]1 | 53.5% (inactive) |
| Cc1cc2nc3cc(C)c(N)cc3[n+](-c3ccccc3)c2cc1N | 47.3% (inactive) |
| CN1CCN(Cc2ccc(NC(=O)c3cncc(C#Cc4cnccc4C#N)c3)cc2C(F)(F)F)CC1 | 66.4% (inactive) |
| COc1ccc(-c2[nH]c3ccc(OC)cc3c2/C=C(\C#N)S(=O)(=O)c2ccccc2)cc1 | 36.8% (inactive) |
| Cc1cc2nc3ccc(N=Nc4ccc(N(C)C)cc4)cc3n(-c3ccccc3)c-2cc1=N | -94.6% (active) |
| Brc1c[n+](Cc2ccc3ccccc3c2)cn1Cc1ccc2ccccc2c1 | 60.1% (inactive) |
| NCCNc1nc2ccccc2c2c(=O)c3cccc(F)c3sc12 | 74.1% (inactive) |
| Cc1ccc(-c2nc(N3CCN(CC(=O)Nc4ccc(Cl)c(C(F)(F)F)c4)CC3)c3ccccc3n2)cc1 | 87.3% (inactive) |
| COc1ccc(-c2nc3sc(-c4ccccc4)cn3n2)cc1 | 62.7% (inactive) |
| CC(C)(C)NC(=O)C(OC(=O)c1cccc(Cl)c1)c1ccc(Cl)cc1 (stereo not given) | 109% (inactive) |
| CCCCCCCCCCCCCCCCCC1OCC(COC(=O)O[C@]2(CC)C(=O)OCc3c2cc2n(c3=O)Cc3cc4ccccc4nc3-2)O1 (stereo not given in full) | 92.4% (inactive) |
| COc1ccc(C2C(C#N)=C(N)Oc3c2sc2c(C)cccc32)cc1 (stereo not given) | 42.3% (inactive) |
| CC1=C(SCCC(=O)OC(C[Se]C2=C(C)C(=O)c3ccccc3C2=O)C(=O)NC(C)(C)C)C(=O)c2ccccc2C1=O (stereo not given) | -71.2% (active) |
| COc1ccc2c(c1OC)C(=O)O[C@H]2[C@H]1c2c(cc3c(c2OC)OCO3)CCN1C | 95.4% (inactive) |
| COc1cccc(-c2nc(-c3ccc(NC(=O)C(C)C)cc3)[nH]c2-c2ccnc(Br)c2)c1 | 45.1% (inactive) |
| C[C@]12CC[C@@H]3c4cc(OC(F)F)c(OS(N)(=O)=O)cc4CC[C@H]3[C@@H]1CC[C@@H]2OS(N)(=O)=O | 19% (inactive) |
| CCC(C)(c1cc(C(C)(C)C)c(O)c(C(C)(C)C)c1)c1cc(C(C)(C)C)c(O)c(C(C)(C)C)c1 | 107% (inactive) |
| CN1CCN(CC(=O)N2c3cccc4cccc(c34)N(C(=O)CN3CCN(C)CC3)C2c2cn(-c3ccccc3)nc2-c2cccc([N+](=O)[O-])c2)CC1 | 17.8% (inactive) |
| CCn1cnc2c1c(=O)[nH]c(=O)n2CC1CCC(CNS(=O)(=O)c2ccc(OC3CCOCC3)c(F)c2)CC1 (stereo not given) | 68.1% (inactive) |
| NCCCNc1nc2ccccc2c2c(=O)c3cc(F)cc(F)c3sc12 | 96.8% (inactive) |

| Structure (SMILES) | growth |
| --- | --- |
| O=c1c2cccc(F)c2sc2c(NCCCNCCO)nc3ccccc3c12 | 55.4% (inactive) |
| COc1cc(C(=O)c2cnc(-c3c[nH]c4cccc(C)c34)[nH]2)cc(OC)c1OC | 29.7% (inactive) |
| Cc1nn(-c2ccccc2)c(-n2ccnc2)c1/C=N/Nc1nc(-c2ccc(F)cc2)cs1 | 49.5% (inactive) |
| C[N+]1=C(/C=C/c2ccc(O)c3ncccc23)C(C)(C)c2ccccc21 | 58.7% (inactive) |
| Cc1cc(O)c(C2=NN(c3ccc(S(N)(=O)=O)cc3)C(/C=C/c3ccccc3)C2)cc1Cl (stereo not given) | 68.8% (inactive) |
| N#Cc1c(-c2ccc(Cl)cc2)nc2c(c(-c3ccccc3)nn2-c2ccccc2)c1-c1ccc(O)cc1 | 67.8% (inactive) |
| CCc1ccc2nc(NC(=O)Cc3csc(NC(=O)c4ccco4)n3)sc2c1 | 81.7% (inactive) |
| COc1cc(C(=O)N/N=C/c2cc3cc(OCc4ccccc4)ccc3nc2OC)cc(OC)c1OC | 85.4% (inactive) |
| CCN1C(=O)N(CC)C2Nn3c(s/c(=C\c4ccc([N+](=O)[O-])cc4)c3=O)=NC21 (stereo not given) | 73.3% (inactive) |
| O=C(Cc1ccc(F)c(Cl)c1)Nc1cc(C2(C(F)(F)F)CC2)nn1Cc1ccccc1 | 68.1% (inactive) |
| COc1ccc(/C=C(\C#N)n2nnc3c(F)cccc32)cc1 | 32.3% (inactive) |
| COc1ccc(-c2nc(NN)c3c(C)nn(-c4ccc(F)cc4)c3n2)cc1 | 59.4% (inactive) |
| OC(COc1ccccc1Cl)CN1CCN(c2cccc(Cl)c2)CC1 (stereo not given) | 119% (inactive) |
| Cc1ccc(/C=C(\C#N)n2nc3cccc(F)c3n2)cc1 | 83.5% (inactive) |
| O=S(=O)(NCCCNc1cc(-c2c(-c3cccc(O)c3)nc3sccn23)ccn1)c1cccc2ccccc12 | 50% (inactive) |
| c1ccc(OCc2nnc(-c3ccc(Oc4ccccc4)cc3)o2)cc1 | 96.6% (inactive) |
| CCN1C(=O)N(CC)C2Nn3c(s/c(=C4\C(=O)N(CC(C)C)c5ccccc54)c3=O)=NC21 (stereo not given) | 63.8% (inactive) |
| O=C1c2cccc3cccc(c23)C(=O)N1N1C(=O)c2cccc3c(NC4CCCCC4)ccc(c23)C1=O | 89.3% (inactive) |
| COc1cccc2c(=O)c3c(sc12)c(NCCCN)nc1ccccc13 | 63.6% (inactive) |
| COc1cc(C)c(Cc2cnc(N)nc2N)cc1OC | 100% (inactive) |
